CCT chaperon mod = modulators of cytosolic chaperonin (CCT/TRiC) activity; purified chaperonin ATPase assay, HTRF ADP detection, 30 min; activity change, % (test concentration not listed), hits read low; 360,000 tested, 0.3% active; AID 651819; in the data active = activity change below about -30%
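TRiC (40 or 20 nM final, by batch activity) in 30 mM Tris pH 7.4, 100 mM KCl, 5 mM MgCl2, 1 mM DTT was treated with compound at 76 uM single dose, then 10 uM ATP, 30 min at 37 °C. ADP was read by HTRF Transcreener.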
MBNL1-CUG inh = MBNL1-poly(CUG) RNA binding inhibition | AID 2675 | Q9NR56 | TR-FRET MBNL1-His/biotin-(CUG)12 binding, 665/545 ratio | 280,000 tested, 0.036% active | Potency, µM (doses to about 57.5 µM), most hits filed as inhibitors; active = well fitted inhibition curve with a large enough effect in the signal ratio, with a control signal flat, not every such curve was filed as active; inconclusive = small, poorly fitted or top-dose-only effect, or effect the other way, or a change in a side signal; inactive = no such curve, though single readings can be large or run the other way; the % refers to the signal ratio
Target sequence (Q9NR56 whole entry, looked up): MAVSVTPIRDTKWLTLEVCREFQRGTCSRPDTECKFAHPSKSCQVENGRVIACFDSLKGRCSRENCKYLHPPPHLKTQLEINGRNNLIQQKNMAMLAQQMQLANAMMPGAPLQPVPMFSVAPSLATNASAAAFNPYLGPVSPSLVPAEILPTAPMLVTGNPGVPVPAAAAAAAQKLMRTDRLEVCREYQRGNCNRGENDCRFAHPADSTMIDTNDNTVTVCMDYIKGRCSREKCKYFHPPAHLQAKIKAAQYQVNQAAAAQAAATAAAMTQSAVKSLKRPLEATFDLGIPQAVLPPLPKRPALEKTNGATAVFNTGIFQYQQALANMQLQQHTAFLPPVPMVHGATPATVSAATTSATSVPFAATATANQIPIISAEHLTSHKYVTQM
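Ratiometric TR-FRET (665 over 545 nm, excitation 340 nm) tracks disruption of MBNL1-His/biotin-(CUG)12 complex after 60 min at room temperature, with compounds at 92 nM to 58 uM final.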
Epigenetic reg = epigenetic control regulation, reporter derepression; 280,000 tested, 0.2% active; murine LDR cells, GFP reporter derepression, 30 h; Potency, µM (titrated, usually from 53.9 µM), most hits filed as activators; also: nearly all actives have a fitted effect of over 60% in size
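Murine LDR cells bearing a silenced CMV-driven GFP reporter were exposed to compound for 30 h at 37 C. After PBS washes, GFP-positive cells (20-120 um objects) counted by laser-scanning microplate cytometry.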
uPA surface inh = blocks generation of uPA at the cell surface; Potency, µM (titrated, usually from 38.3 µM), most hits filed as inhibitors; cell surface uPA generation assay, qHTS; 330,000 tested, 0.31% active; active = well fitted inhibition curve with a large enough effect; inconclusive = small, poorly fitted or top-dose-only effect; inactive = no such curve, though single readings can be large or run the other way; tested in mouse RAW 264.7 cells; also: nearly all actives have a fitted effect of over 55% in size
pAkt inh = Akt phosphorylation inhibition; Neuro2A IGF-stimulated pAkt S473 HTRF, 20 min; active compounds read low; activity change, % for hits at 50 µM; 360,000 tested, 0.32% active; AID 651550; in the data active = activity change below about -80%; inconclusive = mostly about -51% to -80%
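Neuro2A cells in DMEM with 0.5% FBS, overnight at 37 deg C, given compound at single 50 µM final, then IGF (6 nM final) for 20 min at 37 deg C. Lysed; phospho-Akt Ser473 by HTRF after 24 h, 665/615 ratio.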
MmCpn inh = blocks the Methanococcus maripaludis chaperonin Mm-Cpn; purified Mm-Cpn ATPase, ADP Transcreener TR-FRET; Potency, µM (titrated, usually from 76.9 µM), hits mostly inhibitors; 330,000 tested, 0.031% active; AID 504842; also: nearly all actives have a fitted effect of over 80% in size
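Eu-cryptate anti-ADP/ADP-d2 competition gives a ratio inversely related to ADP. Enzyme at 25 nM was pre-exposed to compound for 10 min, then given 10 uM ATP for 30 min, 37°C throughout.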
Of the large screens only hits and unclear results are named; the others gave an inactive call. A selection: hits, their analogues and other compounds. The true share with any hit is near 0.97%. Unless noted, calls follow the shape of the dose curve; as a rule, active = well fitted curve in the direction sought with a large enough effect; inconclusive = small, poorly fitted or top-dose-only effect, or another doubt; inactive = no such curve, though single readings can be large; an effect the other way counts as inactive or inconclusive.

CCOC(=O)c1sc(NC(=O)CN(CC)CC)c(C(=O)OCC)c1C	pAkt inh -81%
CC(C)(C)C(=O)Nc1nnc(SCC(=O)NC2CC2)s1	none (no result: Epigenetic reg)
COc1ccc2cc(/C=N/NC(=O)c3c(Cl)cnn3C)c(Cl)nc2c1	Epigenetic reg inconclusive
Cc1ccc2c(c1)COc1c3ccc(C(=O)NCCO)cc3nn1-2	MBNL1-CUG inh inconclusive, uPA surface inh inconclusive
CC1CCN(S(=O)(=O)c2ccc(Cl)cc2)CC1	CCT chaperon mod -43 (no result: uPA surface inh)
CCC(=O)O/N=C(\N)c1ccc(Oc2cc(C)c(Cl)c(C)c2)c([N+](=O)[O-])c1	none
CN(C)CCSc1nnc2sc3ccccc3n12	pAkt inh -106%
COC(=O)CN(c1c(C)cccc1C)S(C)(=O)=O	none (no result: uPA surface inh)
O=C(CCSc1ccc(Cl)cc1)c1ccco1	none (no result: Epigenetic reg)
COc1cc(/C=C2\Oc3cc(O)ccc3C2=O)ccc1O	MBNL1-CUG inh inconclusive, uPA surface inh 6.3µM
COc1ccccc1C(=O)Nc1ccnn1C1CCN(CCCc2ccccc2)CC1	none (no result: Epigenetic reg)
CC(C)(C)OC(=O)C[C@H]1C/C=C\C[C@H](CC(=O)NCCO)C(=O)N2CCC[C@@H]2COC1=O	none (no result: MBNL1-CUG inh, Epigenetic reg)
O=C(CSc1ccc(Cl)cc1)c1ccco1	pAkt inh -96.7%
Cc1ccc(S(=O)(=O)N[C@H](CNCc2ccccc2)C(C)C)cc1	none (no result: CCT chaperon mod, MBNL1-CUG inh, Epigenetic reg, uPA surface inh, MmCpn inh)
O=C(NCCO)c1ccc2c3n(nc2c1)-c1ccc(Cl)cc1CO3	MBNL1-CUG inh inconclusive, uPA surface inh inconclusive
COc1ccc2oc(=O)cc(CN3CCN(Cc4ccc(OC)c(OC)c4OC)CC3)c2c1	none (no result: Epigenetic reg)
CN(C)c1cc(-c2ccccc2)nc(N)n1	uPA surface inh 10µM
O=C(Nc1ccccc1Cl)OCC#CCOC(=O)Nc1ccccc1Cl	none (no result: MBNL1-CUG inh, Epigenetic reg, uPA surface inh, MmCpn inh)
Cc1cc(OCC(=O)Nc2ccccc2C(N)=O)c2c(C)cc(=O)oc2c1	none (no result: Epigenetic reg)
CCOCCCNC(=O)c1cn(CC)c2ccc(S(=O)(=O)N3CCCC3)cc2c1=O	CCT chaperon mod -52 (no result: Epigenetic reg, pAkt inh)
Nc1cc(=O)[nH]c(=S)n1-c1ccccc1	none
COc1ccccc1OC(C)C(=O)N1CCc2ccccc21 (stereo not given)	none (no result: MBNL1-CUG inh, Epigenetic reg)
COc1cc(C2NC(=O)C(C#N)=C(Nc3cccc(C)c3)S2)ccc1O (stereo not given)	none
COc1ccc(-c2cccc(-c3cc(=O)oc4cc(OC)cc(OC)c34)c2)cc1	uPA surface inh 0.79µM (no result: MBNL1-CUG inh, Epigenetic reg)
Cc1ccc2nc(-c3cccnc3SCC(=O)N3c4ccccc4CC3C)[nH]c2c1 (stereo not given)	MmCpn inh 50µM (no result: pAkt inh)
CCN(CC)c1ccc(/C=C(/C#N)c2nc3ccc(C)cc3[nH]2)c(OC(C)C)c1	Epigenetic reg 5µM (no result: pAkt inh)
Cc1cccc(NC(=O)/C=C/c2ccc([N+](=O)[O-])s2)c1	MBNL1-CUG inh inconclusive, Epigenetic reg 7.1µM
Cc1[nH][nH]c(=O)c1C=NCc1cccc(C(F)(F)F)c1	none
Cc1ccc(CNC(=O)CSc2c3c(nc4cc(Cl)ccc24)CCCC3)o1	Epigenetic reg inconclusive, pAkt inh -102.6%, MmCpn inh inconclusive
O=C(CCc1ccccc1)Nc1cccc(S(=O)(=O)N2CCOCC2)c1	CCT chaperon mod -35 (no result: MBNL1-CUG inh, Epigenetic reg)
COCCCNC(=O)Cc1c(C)c2c(cc(C)c3c(C(C)(C)C)coc32)oc1=O	MBNL1-CUG inh inconclusive, uPA surface inh 0.28µM (no result: Epigenetic reg)
CC(=O)N/N=C/c1ccccc1OCCOc1cccc(C)c1	uPA surface inh 13µM (no result: Epigenetic reg)
C=CCn1c(C)c(C(C)=O)c(N2CCN(c3ccccc3)CC2)nc1=S	pAkt inh -105%
COc1ccc(C(=O)/C(C#N)=N/Nc2ccc([N+](=O)[O-])cc2)cc1	uPA surface inh 1µM
COc1ccc(-c2csc(NC(=O)CS(=O)(=O)c3ccccc3)n2)cc1OC	CCT chaperon mod -31 (no result: MBNL1-CUG inh, Epigenetic reg, uPA surface inh, MmCpn inh)
Cc1cccc(OCc2nc(C#N)c(N3CCCC3)o2)c1	CCT chaperon mod -30
CN1CCN(C(=O)/C(=C/c2cn(S(=O)(=O)N(C)C)c3ccccc23)NC(=O)c2ccccc2)CC1	CCT chaperon mod -39 (no result: Epigenetic reg)
CSc1sc(C)cc1C=O	none
Cc1ccccc1NC(=O)Cn1c(=O)n(CCC(=O)N2CCc3ccccc3C2)c(=O)c2ccccc21	none (no result: CCT chaperon mod, MBNL1-CUG inh, uPA surface inh, pAkt inh, MmCpn inh)
Nc1ccc(C#Cc2ccc3c(=O)c4ccccc4oc3c2)cc1	uPA surface inh 1.3µM (no result: Epigenetic reg)
C=CCn1c(C)c(C(C)=O)c(N2CCCC2)nc1=S	none
Cc1ccc(S(=O)(=O)N(C)c2ccc3sc(C)nc3c2)cc1	uPA surface inh inconclusive
COCCNC(=O)c1ccc2c3n(nc2c1)-c1ccc(Cl)cc1CO3	MBNL1-CUG inh inconclusive, uPA surface inh 10µM
Cc1ccc(S(=O)(=O)N2CCCCC2)cc1NC(=O)c1cc(F)c(F)c(F)c1F	none (no result: MBNL1-CUG inh, Epigenetic reg)
FC(F)C(F)(F)c1cc(-c2ccc(Cl)cc2)n[nH]1	none
O=S1(=O)c2ccc(Br)cc2N2CCC[C@@H]2CN1Cc1ccc(Cl)cc1	uPA surface inh inconclusive (no result: MBNL1-CUG inh, Epigenetic reg, MmCpn inh)
Cc1ccc(C(=O)NCCN(C)C)cc1C	pAkt inh -107%
O=C(Nc1cccc(C(=O)N2CCCC2)c1)C1CCCC1	none (no result: MBNL1-CUG inh, Epigenetic reg, MmCpn inh)
CCN(CC)CCNC(=O)c1cn(CC)c2ccc(S(=O)(=O)N3CCOCC3)cc2c1=O	none
Cc1ccccc1C(=O)Nc1nc2c(s1)CC(C(C)(C)C)CC2 (stereo not given)	none (no result: CCT chaperon mod, MBNL1-CUG inh, uPA surface inh, pAkt inh, MmCpn inh)
Cc1ccc2nc(-c3ccc(SCC(=O)N4CCc5ccccc54)nc3)[nH]c2c1	CCT chaperon mod -44, MBNL1-CUG inh inconclusive
C=CCN1C(=O)/C(=C/c2ccc(N(C)C)cc2)S/C1=N\c1nnc(CC)s1	Epigenetic reg 13µM (no result: CCT chaperon mod, uPA surface inh, pAkt inh)
Cc1ccc(C(C[N+](=O)[O-])c2c(N)n(C)c(=O)n(C)c2=O)cc1 (stereo not given)	uPA surface inh 10µM

Assay outcomes from PubChem BioAssay.
